Measurements taken from the supplement of paper PMC4962491.
± gives the standard deviation of the averaged measurements.

Tested on: FaDu
Test: mitochondrial oxygen consumption rate normalised to cell number, Z score vs plate DMSO wells; higher = higher oxygen consumption (negative = OCR reduction)
Conditions: 10 µM; treatment time 24 h; assay medium: 5 mM glucose, 5 mM pyruvate, 4 mM glutamine
Procedure: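 Secondary screen: FaDu cells were incubated 24 h with the top 130 primary hits at 0.08, 0.4, 2 or 10 uM. Mitochondrial-specific OCR (basal minus antimycin A) was measured on a Seahorse XF96 in medium with 5 mM glucose, 5 mM pyruvate and 4 mM glutamine and normalised to Hoechst cell number. OCR score = (OCR - mean of plate DMSO wells) / SD of plate DMSO wells. Three repeats.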
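Note: compound exposure in DMEM (4 mM L-glutamine, 5 mM glucose), antimycin A injected at 2 µM after the basal reading and its residual OCR subtracted from basal.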

| SMILES | mitochondrial oxygen consumption rate normalised |
| --- | --- |
| O=C1C(O)=C([C@H]2CC[C@H](c3ccc(Cl)cc3)CC2)C(=O)c2ccccc21 | -3.55 ± 2.2 |
| CCCCCC(=O)O[C@]1(C(C)=O)CC[C@H]2[C@@H]3CCC4=CC(=O)CC[C@]4(C)[C@H]3CC[C@@]21C | -3.48 ± 1.8 |
| Cc1cc(C2CCCCC2)n(O)c(=O)c1 | -3.81 ± 1.9 |
| CC(C)OC(=O)C(C)(C)Oc1ccc(C(=O)c2ccc(Cl)cc2)cc1 | -2.82 ± 2.6 |
| CCCCCCCCCc1ccc(OCCOCCOCCOCCOCCOCCOCCOCCOCCO)cc1 | -7.69 ± 0.55 |
| CCc1c2c(nc3ccc(OC(=O)N4CCC(N5CCCCC5)CC4)cc13)-c1cc3c(c(=O)n1C2)COC(=O)[C@]3(O)CC | -4.72 ± 1 |
| CCOc1ccc2nc3cc(N)ccc3c(N)c2c1 | -6.87 ± 0.83 |
| CNC(=O)c1cc(Oc2ccc(NC(=O)Nc3ccc(Cl)c(C(F)(F)F)c3)cc2)ccn1 | -12.1 ± 0.9 |
| Nc1c2ccccc2nc2ccccc12 | -9.41 ± 0.65 |
| CN(C)CCCN1c2ccccc2CCc2ccccc21 | -0.576 ± 1.4 |
| N=C(NCCCCCCNC(=N)NC(=N)Nc1ccc(Cl)cc1)NC(=N)Nc1ccc(Cl)cc1 | -7.98 ± 0.44 |
| Cc1cc(/C=C/c2ccc3cc(N(C)C)ccc3[n+]2C)c(C)n1-c1ccccc1 | < -13.8 |
| C=CC1=C(C)c2cc3[nH]c(cc4nc(cc5[nH]c(cc1n2)c(C)c5CCC(=O)O)C(CCC(=O)O)=C4C)c(C)c3C=C | -1.43 ± 1.3 |
| C[C@]12CC[C@@H]3c4ccc(O)cc4CC[C@H]3[C@@H]1CC[C@@H]2OC(=O)CCC1CCCC1 | -0.125 ± 1.5 |
| O=C(O[C@H]1CN2CCC1CC2)N1CCc2ccccc2[C@@H]1c1ccccc1 | -0.974 ± 1.9 |
| C[n+]1cc2c3c(ccc2c2ccc4cc5c(cc4c21)OCO5)OCO3 | -3.47 ± 3.3 |
| O=C(O)c1cc(/N=N/c2ccc(O)c(C(=O)O)c2)ccc1O | -0.951 ± 2.1 |
